Measurements from PubChem BioAssay (Tox21).
Inconclusive results are not listed. Calls of active or inactive are those of the source. Unless noted, calls follow the shape of the dose curve; as a rule, active = well fitted curve in the direction sought with a large enough effect in the repeat runs; inconclusive = weak or mixed curves; inactive = flat fitted curve, though single readings scatter.

Experiments:
[1] = qHTS assay to test for compound auto fluorescence at 535 nm (green) in HEK293 cells (AID 720680)
[2] = qHTS assay to test for compound auto fluorescence at 460 nm (blue) in HEK293 cell free culture (AID 720681)
Procedure, shortened: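 Blue fluorescence (Ex 405/Em 460 nm, triamterene-equivalent) was read immediately after pin transfer of compound or DMSO into medium (DMEM, 10% FBS) without cells.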

[3] = qHTS assay to test for compound auto fluorescence at 535 nm (green) in HEK293 cell free culture (AID 720682)
Procedure, shortened: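 Intrinsic compound fluorescence is measured in culture medium containing 10% FBS, with excitation at 485 nm and detection at 535 nm, referenced to fluorescein.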

[4] = qHTS assay to test for compound auto fluorescence at 590 nm (red) in HEK293 cell free culture (AID 720683)
Procedure, shortened: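 Red-channel autofluorescence of compounds in culture medium (DMEM, 10% FBS), no cells, measured at 540/590 nm. Rose Bengal sodium is the reference fluorophore for equivalence.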

[5] = qHTS assay to test for compound auto fluorescence at 535 nm (green) in HepG2 cell free culture (AID 720686)
[6] = qHTS assay to test for compound auto fluorescence at 460 nm (blue) in HepG2 cells (AID 720687)
Procedure, shortened: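 Blue-channel autofluorescence (Ex/Em 405/460 nm, triamterene-equivalent) was measured after 1 hr compound exposure at 37 C, 5% CO2. Cells were HepG2, plated overnight at 37 C in MEM plus 10% FBS.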

[7] = biological target: Glucocorticoid receptor (Homo sapiens) (UniProt P04150); experiment: qHTS assay to identify small molecule agonists of the glucocorticoid receptor (GR) signaling pathway (AID 720691; active = well fitted activation curve with a large enough effect in the signal ratio in the repeat runs, not every such curve was filed as active; the % refers to the signal ratio)
Sequence of Glucocorticoid receptor (Homo sapiens) (P04150 whole entry, looked up): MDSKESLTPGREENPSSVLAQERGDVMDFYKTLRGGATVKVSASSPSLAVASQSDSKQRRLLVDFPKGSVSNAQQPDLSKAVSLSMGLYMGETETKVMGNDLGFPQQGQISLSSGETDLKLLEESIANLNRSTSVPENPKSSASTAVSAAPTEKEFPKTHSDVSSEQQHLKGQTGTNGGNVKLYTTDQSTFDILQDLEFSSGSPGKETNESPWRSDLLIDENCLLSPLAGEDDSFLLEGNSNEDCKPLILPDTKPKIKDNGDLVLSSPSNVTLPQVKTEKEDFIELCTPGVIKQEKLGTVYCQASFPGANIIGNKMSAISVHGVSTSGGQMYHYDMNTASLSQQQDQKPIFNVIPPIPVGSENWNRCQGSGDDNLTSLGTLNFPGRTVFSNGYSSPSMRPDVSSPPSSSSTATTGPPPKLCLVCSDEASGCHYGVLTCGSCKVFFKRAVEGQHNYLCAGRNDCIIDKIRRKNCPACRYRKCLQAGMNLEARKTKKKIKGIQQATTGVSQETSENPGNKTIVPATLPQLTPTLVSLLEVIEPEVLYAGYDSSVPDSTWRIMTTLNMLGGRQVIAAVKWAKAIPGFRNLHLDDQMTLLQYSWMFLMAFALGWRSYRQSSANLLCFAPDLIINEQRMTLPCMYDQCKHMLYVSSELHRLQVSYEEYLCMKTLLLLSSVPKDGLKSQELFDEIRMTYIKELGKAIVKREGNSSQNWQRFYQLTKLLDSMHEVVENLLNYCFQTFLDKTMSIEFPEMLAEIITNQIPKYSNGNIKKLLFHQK
Procedure, shortened: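 Reporter read-out: fluorescence intensity following 2 h room-temperature LiveBLAzer B/G FRET substrate loading. Prior step: GR-bla HeLa cells held 4 h, then treated 18 h at 37 C.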

[8] = qHTS assay to test for compound auto fluorescence at 460 nm (blue) in HepG2 cell free culture (AID 720685)
Procedure, shortened: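 Compound (23 nL) or DMSO pinned into cell-free MEM with 10% FBS; blue fluorescence read at 405/460 nm excitation/emission, expressed as auto-fluorescence equivalency to triamterene.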

[9] = biological target: Glucocorticoid receptor (Homo sapiens) (UniProt P04150); experiment: qHTS assay to identify small molecule antagonists of the glucocorticoid receptor (GR) signaling pathway (AID 720692; active = well fitted inhibition curve with a large enough effect in the signal ratio in the repeat runs, not every such curve was filed as active; the % refers to the signal ratio)
Procedure, shortened: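 Dexamethasone (5 nM final) stimulated a stably integrated GRE-beta-lactamase reporter in HeLa cells during 18 h co-incubation with compounds; signal was quantified as fluorescence intensity of B/G FRET substrate after 2 h.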

[10] = qHTS assay to test for compound auto fluorescence at 590 nm (red) in HepG2 cell free culture (AID 720684)
Procedure, shortened: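 Steps: dispense MEM/10% FBS medium, no cells; pin compound or DMSO vehicle; read red channel, Ex/Em 540/590 nm. Output given as Rose Bengal sodium equivalents.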
% is scaled to controls: 0 for no effect and ±100 for the full control effect.

CC(=O)OC(C)=O
inactive: outcome [1] | outcome [2] | outcome [3] | outcome [4] | outcome [5] | outcome [6] | Potency [7]

C[Si]1(C)O[Si](C)(C)O[Si](C)(C)O[Si](C)(C)O[Si](C)(C)O1
inactive: outcome [1] | outcome [2] | outcome [3] | outcome [4] | outcome [8] | outcome [5] | outcome [6] | Potency [7] | outcome [9]

OCC(O)CN1CCN(c2ccccc2)CC1 (stereo not given)
inactive: outcome [1] | outcome [2] | outcome [3] | outcome [4] | outcome [8] | outcome [5] | outcome [6] | Potency [7] | outcome [9]

CO[Si](CCCn1c(=O)n(CCC[Si](OC)(OC)OC)c(=O)n(CCC[Si](OC)(OC)OC)c1=O)(OC)OC
inactive: outcome [1] | outcome [3] | outcome [4] | outcome [10] | outcome [8] | outcome [5] | outcome [6]

C[C@]12CCC(=O)C=C1CC[C@H]1[C@@H]3CC[C@](O)(C(=O)CO)[C@@]3(C)C[C@H](O)[C@@]12F
inactive: outcome [1] | outcome [3] | outcome [4] | outcome [10] | outcome [8] | outcome [5] | outcome [6]

O=NN(CCCl)C(=O)NC1CCCCC1
inactive: outcome [1] | outcome [2] | outcome [3] | outcome [4] | outcome [8] | outcome [5] | outcome [6]

Cn1c(=O)c2c(ncn2CCO)n(C)c1=O
inactive: outcome [1] | outcome [3] | outcome [4] | outcome [10] | outcome [8] | outcome [5] | outcome [6]

CC(N)CCCC(C)(C)O (stereo not given)
inactive: outcome [1] | outcome [2] | outcome [3] | outcome [4] | outcome [8] | outcome [5] | outcome [6] | Potency [7] | outcome [9]

COS(=O)(=O)O
inactive: outcome [1] | outcome [2] | outcome [3] | outcome [4] | outcome [8] | outcome [5] | outcome [6]

O=C(NCN1CCOCC1)c1cnccn1
inactive: outcome [1] | outcome [3] | outcome [4] | outcome [8] | outcome [5] | outcome [6] | Potency [7] | outcome [9]

CCC[C@@H]1C[C@@H](C(=O)N[C@@H]([C@H]2O[C@H](SC)[C@H](O)[C@@H](O)[C@H]2O)[C@@H](C)O)N(C)C1
inactive: outcome [1] | outcome [3] | outcome [4] | outcome [10] | outcome [8] | outcome [5] | outcome [6] | Potency [7] | outcome [9]

CC(O)COC(C)(C)C (stereo not given)
inactive: outcome [1] | outcome [3] | outcome [4] | outcome [10] | outcome [5] | outcome [6] | Potency [7]

CC(C)COC(=O)c1ccccc1
inactive: outcome [1] | outcome [3] | outcome [4] | outcome [5] | outcome [6] | Potency [7] | outcome [9]

N[C@@H](Cc1ccc(O)cc1)C(=O)O
inactive: outcome [1] | outcome [3] | outcome [4] | outcome [10] | outcome [8] | outcome [5] | outcome [6] | Potency [7] | outcome [9]

CCO[Si](CC)(OCC)OCC
inactive: outcome [1] | outcome [3] | outcome [4] | outcome [10] | outcome [8] | outcome [5] | outcome [6]

CCCCCCCCCCCCCCCCCC#N
inactive: outcome [1] | outcome [3] | outcome [4] | outcome [10] | outcome [8] | outcome [5] | outcome [6] | Potency [7] | outcome [9]

OC[C@@H](O)C(O)[C@@H](O)CO (stereo not given in full)
inactive: outcome [1] | outcome [3] | outcome [4] | outcome [10] | outcome [8] | outcome [5] | outcome [6] | Potency [7] | outcome [9]

OCCN1CCOCC1
inactive: outcome [1] | outcome [3] | outcome [4] | outcome [10] | outcome [5] | outcome [6]

Cc1cc(C)c(C(=O)O)c(C)c1
inactive: outcome [1] | outcome [3] | outcome [4] | outcome [10] | outcome [8] | outcome [5] | outcome [6] | Potency [7] | outcome [9]

CN(C)CCN(C)CCO
inactive: outcome [1] | outcome [3] | outcome [4] | outcome [8] | outcome [5] | outcome [6] | Potency [7]

C=C(C)[C@@H]1CC=C(C)CC1
inactive: outcome [1] | outcome [3] | outcome [4] | outcome [10] | outcome [5] | outcome [6]

C=Cc1ccc(C(C)(C)C)cc1
inactive: outcome [1] | outcome [3] | outcome [4] | outcome [8] | outcome [5] | outcome [6]

Cc1ccnc(N)c1
inactive: outcome [1] | outcome [3] | outcome [4] | outcome [5] | outcome [6] | Potency [7] | outcome [9]

O=C(O)CSCC(=O)NC1CCSC1=O (stereo not given)
inactive: outcome [1] | outcome [3] | outcome [4] | outcome [10] | outcome [8] | outcome [5] | outcome [6]

CN(C)CCCO[C@@H]1[C@H]2OC(C)(C)O[C@H]2O[C@@H]1C(O)CO (stereo not given in full)
inactive: outcome [1] | outcome [3] | outcome [4] | outcome [10] | outcome [8] | outcome [5] | outcome [6] | Potency [7] | outcome [9]

CCCCC1CCC(O)CC1 (stereo not given)
inactive: outcome [1] | outcome [3] | outcome [4] | outcome [10] | outcome [8] | outcome [5] | outcome [6] | Potency [7]

CC1=NN(c2ccc(S(=O)(=O)O)cc2)C(=O)C1
inactive: outcome [1] | outcome [3] | outcome [4] | outcome [8] | outcome [5] | outcome [6] | Potency [7] | outcome [9]

c1ccc(B(c2ccccc2)c2ccccc2)cc1
inactive: outcome [1] | outcome [3] | outcome [4] | outcome [10] | outcome [5] | outcome [6] | Potency [7]

CC(=O)c1cc(C)oc1C
inactive: outcome [1] | outcome [3] | outcome [4] | outcome [8] | outcome [5] | outcome [6] | Potency [7]

CCC(C)C(C)=O (stereo not given)
inactive: outcome [1] | outcome [3] | outcome [4] | outcome [10] | outcome [8] | outcome [5] | outcome [6] | Potency [7] | outcome [9]

O=C(O)CNC(=O)CNC(=O)CNC(=O)CSC(=O)c1ccccc1
inactive: outcome [1] | outcome [3] | outcome [4] | outcome [10] | outcome [8] | outcome [5] | outcome [6] | Potency [7] | outcome [9]

CCCCSCCCC
inactive: outcome [1] | outcome [3] | outcome [4] | outcome [10] | outcome [8] | outcome [5] | outcome [6] | Potency [7] | outcome [9]

CCn1cc(C(=O)O)c(=O)c2cnc(N3CCCC3)nc21
inactive: fluorescence, % of fluorescein [1] 0.0361% [at 18.6 µM] | activity change [3] -0.0351% [at 18.6 µM] | fluorescence, % of fluorescent control [4] -0.162% [at 18.6 µM] | fluorescence, % of Rose Bengal [10] 0.682% [at 18.6 µM] | fluorescence, % of fluorescent control [8] 0.141% [at 18.6 µM] | fluorescence, % of fluorescein control [5] -0.0006% [at 18.6 µM] | fluorescence, % of fluorescent control [6] 2.47% [at 18.6 µM] | Potency [7] | outcome [9]

Nc1nnnn1-c1ccccc1
inactive: outcome [1] | outcome [3] | outcome [4] | outcome [10] | outcome [8] | outcome [5] | outcome [6] | Potency [7] | outcome [9]

CC(C)Cn1cnc2c1c(=O)n(C)c(=O)n2C
inactive: outcome [1] | outcome [3] | outcome [4] | outcome [10] | outcome [8] | outcome [5] | outcome [6] | Potency [7]

CCCCCC/C=C/C(=O)OC
inactive: outcome [1] | outcome [3] | outcome [4] | outcome [10] | outcome [8] | outcome [5] | outcome [6] | Potency [7] | outcome [9]

CC1=C(C(=O)O)N2C(=O)[C@@H](NC(=O)[C@H](N)c3ccccc3)[C@H]2SC1
inactive: outcome [1] | outcome [3] | outcome [4] | outcome [10] | outcome [8] | outcome [5] | outcome [6] | Potency [7] | outcome [9]

CC(=O)C1C(=O)C=C(C)OC1=O (stereo not given)
inactive: outcome [1] | outcome [3] | outcome [4] | outcome [10] | outcome [8] | outcome [5] | outcome [6] | Potency [7] | outcome [9]

O=[N+]([O-])c1c(Cl)cc(Cl)cc1Cl
inactive: outcome [1] | outcome [3] | outcome [4] | outcome [8] | outcome [5] | outcome [6] | Potency [7] | outcome [9]

CCC(=O)c1c(O)cc(O)cc1O
inactive: outcome [1] | outcome [3] | outcome [4] | outcome [10] | outcome [8] | outcome [5] | outcome [6] | Potency [7] | outcome [9]

CNCCS(=O)(=O)O
inactive: outcome [1] | outcome [3] | outcome [4] | outcome [10] | outcome [8] | outcome [5] | outcome [6] | Potency [7] | outcome [9]

Cc1ccc2c(c1)C(=O)c1ccccc1C2=O
inactive: outcome [1] | outcome [3] | outcome [4] | outcome [5] | outcome [6] | Potency [7]

CC(C)OC(=O)OCOP(=O)(CO[C@H](C)Cn1cnc2c(N)ncnc21)OCOC(=O)OC(C)C
inactive: outcome [1] | outcome [3] | outcome [4] | outcome [10] | outcome [8] | outcome [5] | outcome [6]
